The campaign covered roughly 48,000 compounds. About 1,200 (2.5%) were called active. About 2% were inconclusive and are not listed. Shown is part of a subset that was picked to be rich in actives. A number with no mark means an inactive call.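 How the source made its calls: active means activation of at least 60% and not above a set upper limit (about 1 call in 100 departs from these limits); inconclusive means activation of 40% to 60%, or above that upper limit; inactive means activation under 40%.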

The target of the assay is Probable G-protein coupled receptor 32 (Homo sapiens) (UniProt O75388). Description: qHTS for Agonists of Human Resolvin D1 Receptor DRV1. The settings on record: CHO-K1 GPR32 beta-arrestin PathHunter luminescence, 90 min; at 76.9 µM; active compounds read high; zero percent set by DMSO-only wells. An excerpt: Endogenous resolution of inflammation is known to be transduced through various GPCRs and their natural mediators of lipid nature. Resolvin D1 (RvD1) is one of the active players in resolution of acute inflammation through regulation of anti-inflammatory pathways; it is known to enhance phagocytosis of human macrophages, limits neutrophils infiltration, etc. […] The search for GPR32-activating small molecules with anti-inflammatory effects similar to its natural omega-3 derivative ligand in order to use them as research tools for further studies of inflammation and its resolution was the goal of this screening project. For primary screening assay, we used CHO-K1 GPR32 beta-arrestin cell line (DiscoveRx, #93-0321C2A) and the PathHunter(R) beta-Arrestin Assay (DiscoveRx) which measures recruitment of beta-arrestin to the GPR32 and generates chemiluminescent signal. These engineered cells stably transfected with GPR32 co-express GPR32-fused small 42-amino acid fragment of beta-Gal called ProLinktrade mark, and […] -tagged beta-Arrestin fusion protein. When GPR32 is activated by a ligand, it stimulates binding of beta -Arrestin to ProLink-tagged GPR32, and two parts of beta-Gal complement forming a functional enzyme. Upon substrate (PathHunter(R) Detection reagent) addition, beta-Gal hydrolyzes it and generates a chemiluminescent signal.
Probable G-protein coupled receptor 32 (Homo sapiens), sequence (O75388 whole entry, looked up): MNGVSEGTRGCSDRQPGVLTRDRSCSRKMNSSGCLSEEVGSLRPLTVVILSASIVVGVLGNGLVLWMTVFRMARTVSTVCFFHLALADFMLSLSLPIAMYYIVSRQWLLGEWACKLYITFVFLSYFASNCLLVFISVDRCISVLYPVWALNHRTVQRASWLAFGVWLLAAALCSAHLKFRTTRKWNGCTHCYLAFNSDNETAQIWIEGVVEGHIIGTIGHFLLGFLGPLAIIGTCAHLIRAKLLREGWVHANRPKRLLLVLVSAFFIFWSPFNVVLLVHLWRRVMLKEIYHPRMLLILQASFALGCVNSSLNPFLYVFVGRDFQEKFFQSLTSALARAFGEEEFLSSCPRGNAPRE
The cells were thawed and plated in thawing media containing F-12 HAM (Invitrogen, #11765-054), 10% FBS (Invitrogen, #10082), 1x Glutamine, and 1x Pen/Strep onto the 175-mm flask for 24 hours. Then, thawing media was replaced with Growth media which contains 800microg/mL Geneticin (Invitrogen, #10131) and 300microg/mL Hygromycin B (Invitrogen, #10687) in addition to described above. For the assay, the cells were harvested at ~80% confluent stage with Cell Dissociation buffer (Gibco, #13151), and seeded at 2,500 cells/ 3microL/well in assay media (PathHunter(R) Cell Plating Reagent, DiscoverX, #93-0563R1B) using MultiDrop Combi dispenser (Thermo Scientific, Logan, UT) onto white solid bottom tissue culture-treated 1536-well plates (Greiner # 789173-F) and allowed to attach overnight at 37 degrees C, 95% humidity, 5% CO2, . Next, 23nL/well of compound solutions in DMSO were added with a Pin Tool (Kalypsis, San Diego, CA) to the assay plates. As the basal control (EC0), 23 nL/well of DMSO was used on each plate. The cells were incubated in the presence of compounds or DMSO for 90 minutes at 37 degrees C, 5% CO2. Subsequently, 1.5microL/well of PathHunter(R) Detection Reagent prepared per the manufacturer's instructions was added to the assay plates with BioRAPTR FRDtrade mark dispenser (Beckman Coulter, San Francisco, CA) and incubated for 1 hour at ambient temperature prior to the measurement of the luminescent signal on ViewLux(R) uHTS Microplate Imager (Perkin Elmer, Waltham, MA).
As to `O=S(=O)(O)C(F)(F)C(F)(F)C(F)(F)C(F)(F)F`, the activation was 94.8% (active).

As for `CCOC(=O)c1ncn2c1[C@@H]1CCCN1C(=O)c1cc(OC)ccc1-2`, the activation was -9.3%.

Consider `CC1N=C(N)OC1c1ccccc1` (stereo not given), for which the activation is -12.2%.

As for `C=CCN1CCC23c4c5ccc(O)c4O[C@H]2C(=O)CC[C@@]3(O)C1C5` (stereo not given in full), the activation was -10.4%.

`Nc1ccc([N+](=O)[O-])cc1`: the activation is -34.8%.

Regarding `Cc1nnc(NC(=O)c2cccn(Cc3cccc(F)c3)c2=O)s1`, the activation was 23.9%.

In the case of `NCCc1ccc(S(=O)(=O)F)cc1`, the activation was 14.4%.

As to `CC1=C(C(=O)O)N2C(=O)[C@@H](N)[C@H]2SC1`, the activation is -12.7%.

As to `c1ccc2c(c1)[I+]c1ccccc1-2`, the activation was 85.7% (active).

Regarding `CC[N+]1(CCOC(=O)C(O)(c2ccccc2)c2ccccc2)CCCCC1`, the activation is -7.19%.

These data come from PubChem BioAssay AID1346428 (National Center for Advancing Translational Sciences (NCATS), 2018).
